This note sets out measurements from ChEMBL document CHEMBL1157539, “Thousands of chemical starting points for antimalarial lead identification” (Nature, 2010).

In the assay the test system is HepG2. The assay can be described thus: GSK_TCMDC: Percent inhibition of human HepG2 cell line. Test compounds present at 10uM. It is filed as functional.
A word on the Inhibition: it is the relative decrease from the control value, in per cent. Low readings indicate little suppression, high ones strong suppression. The compound `CN1C(C)(C)CC(NC(=O)c2ccc(-c3cc4cc(Cl)c(Cl)cc4[nH]3)o2)CC1(C)C` had an Inhibition of 21%.
The figure for `COc1ccc(-c2csc(N(CCCN(C)C)C(=O)c3cc4c(C)nn(-c5ccccc5)c4s3)n2)cc1.Cl` is 100%; for `O=C(O)C(F)(F)F.O=[N+]([O-])c1cccc(CNC2CCN(Cc3ccc4ccccc4c3)CC2)c1` it is 12%.
The figure for `CN1CCCN(Cc2cccc(-c3ccc(NC(=O)c4cccc(C#N)c4)cc3)c2)CC1.O=C(O)C(F)(F)F` is 27%.
